The list is not random: actives were taken first. Their share in the collection is about 1.1%.
MOR-DOR ag: OPRM1-OPRD1 heterodimerization agonism. AID 504326. hit rate 0.3% among 340,000. cells, luminescence. P35372+P41143. activation, % at 9.3 µM; in the data active = activation above about 18%
Target sequence (P35372 whole entry, looked up): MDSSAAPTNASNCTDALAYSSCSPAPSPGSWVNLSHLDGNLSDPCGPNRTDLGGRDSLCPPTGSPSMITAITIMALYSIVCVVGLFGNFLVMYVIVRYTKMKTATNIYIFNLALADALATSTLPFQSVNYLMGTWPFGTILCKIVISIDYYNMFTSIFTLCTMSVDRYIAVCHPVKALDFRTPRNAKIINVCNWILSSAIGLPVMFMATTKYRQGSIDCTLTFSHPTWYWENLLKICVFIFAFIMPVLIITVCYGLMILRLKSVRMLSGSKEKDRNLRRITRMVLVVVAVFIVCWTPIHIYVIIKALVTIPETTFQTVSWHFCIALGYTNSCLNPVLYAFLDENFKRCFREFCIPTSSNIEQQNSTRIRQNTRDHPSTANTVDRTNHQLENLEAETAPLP
Target sequence (P41143 whole entry, looked up): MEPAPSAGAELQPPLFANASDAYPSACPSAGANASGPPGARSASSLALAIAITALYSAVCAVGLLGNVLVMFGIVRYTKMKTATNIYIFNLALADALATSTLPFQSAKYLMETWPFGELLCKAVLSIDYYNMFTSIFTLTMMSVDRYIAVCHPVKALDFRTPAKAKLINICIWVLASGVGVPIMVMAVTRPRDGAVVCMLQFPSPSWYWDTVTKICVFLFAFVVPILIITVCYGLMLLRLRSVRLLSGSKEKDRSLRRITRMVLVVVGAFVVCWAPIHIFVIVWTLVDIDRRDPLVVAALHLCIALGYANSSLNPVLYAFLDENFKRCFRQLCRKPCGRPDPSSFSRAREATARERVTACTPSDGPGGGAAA
OPRM1-OPRD1 inv: inverse agonists of human mu-delta opioid receptor heterodimerization. cell-based MOR-DOR heterodimer luminescence, inverse agonism. hit rate 0.21% among 340,000. P35372+P41143. inhibition, % at 9.3 µM; in the data active = inhibition above about 22%, passing the limit was not always enough
HTR5A inv ctr: inverse agonist of human HTR5A in OPRM1-OPRD1 counter-screen | P47898 | HTR5A cell line, luminescence, inverse agonism | inhibition, % at 9.3 µM | hit rate 0.083% among 340,000; in the data active = inhibition mostly above about 23%, no sharp cut-off; inactive = mostly below about 18%
HTR5A ag ctr: counter-screen for OPRM1-OPRD1 agonists: human HTR5A agonism; HTR5A agonist assay, luminescence, cell-based; activation, % at 9.3 µM; AID 504692; P47898; hit rate 0.61% among 340,000; in the data active = activation mostly above about 9.5%, no sharp cut-off; inactive = mostly below about 7.6%
MOR-DOR inv conf: confirmation of human OPRM1-OPRD1 heterodimerization inverse agonists | inhibition, % at 9.3 µM | AID 504900 | cells expressing OPRM1/OPRD1 heterodimer, luminescence | shares compounds with OPRM1-OPRD1 inv | hit rate 20% among 580; in the data active = inhibition above about 32%
HTR5A inv count: HTR5A inverse agonism, opioid heterodimer counter-screen; inhibition, % at 9.3 µM; shares compounds with OPRM1-OPRD1 inv; HTR5A-expressing cells, luminescence; AID 504914; 580 tested, under 10 active; call rule not given here
Each line names hits and unclear results; the compound was inactive in the other large screens (follow-up assays come after a bar, where shown).

Cc1cccc(N2CCN(C(=O)CN3C(=O)NC4(CCCCCC4)C3=O)CC2)c1C	none
Cc1nc2c3ccccc3n(CC(=O)c3ccc(F)cc3)c(=O)n2n1	OPRM1-OPRD1 inv 31 | MOR-DOR inv conf inactive | HTR5A inv count inactive
CCOC(=O)C1CCN(C(=O)CCCn2nc(C)c3c(C)n(-c4ccc(C)cc4)nc3c2=O)CC1	none
CNc1ccccc1C(=O)OCC(=O)c1ccc(F)cc1	none
Fc1ccccc1NC(=S)NNc1ncc(C(F)(F)F)cc1Cl	OPRM1-OPRD1 inv 44 | MOR-DOR inv conf inactive | HTR5A inv count inactive
O=C(OCC(=O)c1ccc(Cl)cc1Cl)c1ccc2c(c1)C(=O)N(c1cccc3ncccc13)C2=O	OPRM1-OPRD1 inv 43 | MOR-DOR inv conf inactive | HTR5A inv count inactive
O=C(CCC(=O)OCC(=O)c1ccc(Cl)cc1Cl)Nc1cccc2cccnc12	OPRM1-OPRD1 inv 55 | MOR-DOR inv conf inactive | HTR5A inv count inactive
O=C(CC1(O)C(=O)Nc2ccccc21)c1ccccc1O (stereo not drawn)	OPRM1-OPRD1 inv 50 | MOR-DOR inv conf inactive | HTR5A inv count inactive
CCOC(=O)c1c(S(=O)(=O)NCc2ccco2)c(C)n(C)c1C	none
C[C@H]1CCC/C=C/[C@@H]2C[C@H](O)C[C@H]2[C@H](O)[C@H](S(=O)c2ccc(O)cc2)CC(=O)O1 (stereo partly drawn)	OPRM1-OPRD1 inv 44.3 | MOR-DOR inv conf inactive | HTR5A inv count inactive
CC(C)C[C@H]1C(=O)N2CCC[C@H]2[C@]2(O)O[C@](NC(=O)C3C=C4c5cccc6[nH]c(Br)c(c56)C[C@H]4N(C)C3)(C(C)C)C(=O)N12 (stereo partly drawn)	none
CNC(=O)c1nnsc1S(=O)(=O)c1ccc(Cl)cc1	OPRM1-OPRD1 inv 32 | MOR-DOR inv conf inactive | HTR5A inv count inactive
COc1cccc(NC(=O)CSCC(=O)Nc2ccccc2)c1	none
N#CC(C#N)=C1C=CC=CN1/C(=C\c1ccco1)C(=O)c1ccc(Cl)cc1	OPRM1-OPRD1 inv 33.7 | MOR-DOR inv conf inactive | HTR5A inv count inactive
O=C(Cc1ccccc1)NCC(=O)OCC(=O)c1ccc(Cl)c([N+](=O)[O-])c1	OPRM1-OPRD1 inv 90 | MOR-DOR inv conf 70 | HTR5A inv count inactive
COc1ccc(-c2csc3ncnc(N4CCN(c5ccccc5Cl)CC4)c23)cc1	none
COc1cccc(C(=O)COc2ccc3c(C)cc(=O)oc3c2)c1	none
COc1cc([N+](=O)[O-])cc(/C=N/NC(=O)c2ccc(C)nc2)c1O	OPRM1-OPRD1 inv 22 | MOR-DOR inv conf inactive | HTR5A inv count inactive
O=C(Nc1ccncc1)C1c2ccccc2Oc2ccccc21	OPRM1-OPRD1 inv 35.7 | MOR-DOR inv conf inactive | HTR5A inv count inactive
CCNC(=S)NNC(=O)CSc1nc2ccccc2n1C	OPRM1-OPRD1 inv 38 | MOR-DOR inv conf inactive | HTR5A inv count inactive
O=C1c2ccccc2-c2nnc(-c3ccccc3)cc21	OPRM1-OPRD1 inv 97 | MOR-DOR inv conf 99 | HTR5A inv count inactive
CC1(C)CC(=O)CC(C2(O)C(=O)N(Cc3ccccc3)c3ccccc32)O1 (stereo not drawn)	OPRM1-OPRD1 inv 34 | MOR-DOR inv conf inactive | HTR5A inv count inactive
CCc1ccc2c(c1)C(=O)c1ccccc1C2=O	none
CC1=C/C(=C(/c2cc(C)c(O)c(Br)c2)c2ccccc2S(=O)(=O)O)C=C(Br)C1=O	none
O=S(=O)(NC1=NCCCCC1)c1ccc(Cl)cc1Cl	none
CC1COC(=O)C(NNc2ccc(Cl)c(Cl)c2)=N1 (stereo not drawn)	OPRM1-OPRD1 inv 30 | MOR-DOR inv conf inactive | HTR5A inv count inactive
O=C1Nc2ccccc2O/C1=C\c1ccccc1Br	none
CC(C)(C)NC(=O)NC(=O)COC(=O)c1cccc(F)c1	none
O=C(NNC(=S)NC(=O)C12CC3CC(CC(C3)C1)C2)c1ccncc1	OPRM1-OPRD1 inv 42 | MOR-DOR inv conf inactive | HTR5A inv count inactive
O=[N+]([O-])c1cccc(N/N=C/c2cc([N+](=O)[O-])ccc2O)c1	none
CCOC(=O)c1c(C)[nH]c(=S)c(C#N)c1-c1ccc(OC)cc1	none
CC1=C/C(=C(/c2ccc(O)c(C)c2)c2ccccc2S(=O)(=O)O)C=CC1=O	OPRM1-OPRD1 inv 29 | MOR-DOR inv conf inactive | HTR5A inv count inactive
O=c1onc(-c2cccnc2)n1-c1ccccc1F	none
C/C(=N\N=C1\NC(=O)CC(C(=O)O)S1)c1ccc(F)cc1 (stereo not drawn)	none
CCN(C[C@H]1N[C@@](Cc2ccccc2)(C(=O)OC)[C@H]2C(=O)N(Cc3ccccc3)C(=O)[C@@H]12)C(=O)Nc1ccc(C(F)(F)F)cc1	none
CC1(C)CN(c2ccccc2)N(C(=O)c2ccc(C#N)cc2)C1=O	OPRM1-OPRD1 inv 51.5 | MOR-DOR inv conf inactive | HTR5A inv count inactive
O=C1c2ccccc2C(=O)c2c1ccc1c(=O)n(C3CCCCC3)[nH]c21	none
COc1cccc(-n2nc(C#N)c(Cl)cc2=O)c1	OPRM1-OPRD1 inv 28 | MOR-DOR inv conf inactive | HTR5A inv count inactive
CON/C=N/C(=S)Nc1ncc(C(F)(F)F)cc1Cl	none
CC(=O)c1ccc(S(=O)(=O)N(C)CC(=O)NCc2ccco2)cc1	none
OC(CNC1Cc2ccccc2C1)COc1ccc(Cl)cc1 (stereo not drawn)	none
Cn1cnc([N+](=O)[O-])c1S(=O)(=O)Oc1ccccc1	OPRM1-OPRD1 inv 40 | MOR-DOR inv conf inactive | HTR5A inv count inactive
CC1(C)CC(=O)C2=C(C1)Nc1ccccc1NC2c1cc(Cl)ccc1O (stereo not drawn)	OPRM1-OPRD1 inv 42 | MOR-DOR inv conf inactive | HTR5A inv count inactive
Cc1cc(Br)ccc1NC(=O)CN(C)C(=O)C1CCN(C(=O)c2ccc(Cl)cc2)CC1	none
CC1(C)CC(=O)C(C2(O)C(=O)N(Cc3ccccc3)c3ccccc32)CO1 (stereo not drawn)	none
CN(C)c1ccc(CC(=O)c2nc3ccccc3s2)cc1	OPRM1-OPRD1 inv 23.5 | MOR-DOR inv conf inactive | HTR5A inv count inactive
CCC(OC(=O)C(C)N1C(=O)C(=O)c2ccccc21)C(=O)Nc1ccccc1OC (stereo not drawn)	OPRM1-OPRD1 inv 48 | MOR-DOR inv conf inactive | HTR5A inv count inactive
O=C(CN1C(=O)NC2(CCCCC2)C1=O)Nc1ccc2c(c1)OCCCO2	none
N#CC1(Nc2ccccc2)C(=O)Nc2ccccc21 (stereo not drawn)	OPRM1-OPRD1 inv 57 | MOR-DOR inv conf inactive | HTR5A inv count inactive
Cc1cc(-n2nc3ccccc3n2)c(O)c([N+](=O)[O-])c1	OPRM1-OPRD1 inv 26 | MOR-DOR inv conf inactive | HTR5A inv count inactive
Cc1ccc(OCC(=O)OCC(=O)c2cccc([N+](=O)[O-])c2)cc1C	OPRM1-OPRD1 inv 44 | MOR-DOR inv conf inactive | HTR5A inv count inactive
Cn1nnc(NC(=S)NC(=O)c2cccc3c(Cl)cccc23)n1	OPRM1-OPRD1 inv 31 | MOR-DOR inv conf inactive | HTR5A inv count inactive
CC(=O)N(C)c1ccc(N=C2C(=O)Nc3ccccc32)cc1	OPRM1-OPRD1 inv 57 | MOR-DOR inv conf inactive | HTR5A inv count inactive
COc1ccc(-c2cc(-c3c(O)c(OC)c4occc4c3OC)[nH]n2)cc1OC	none
